Experimental data from PubChem BioAssay (NCATS).
Values joined by “and” are separate entries in the source; they are usually repeats but may differ in a detail not shown here. Equal values may be shown once. Unmarked numbers belong to inactive results. Results filed as inconclusive are left out. A call without a number means that no potency is given here. Active and inactive are the calls of the source. Calls come from the whole dose curve; as a rule, active = well fitted curve in the direction sought with a large enough effect; inconclusive = small, poorly fitted or top-dose-only effect, or another doubt; inactive = no such curve, though single readings can be large; an effect the other way counts as inactive or inconclusive.

Tests used:
[1] = target: Glutathione peroxidase 1 (Homo sapiens) (UniProt P07203); experiment: Primary qHTS Assay for Inhibitors of Recombinant Selenoprotein Glutathione Peroxidase 1 (GPX1) (AID 1845191); settings: recombinant GPX1, GR-coupled NADPH fluorescence, 15 min; series mostly up to 48.8 µM; note: nearly all actives have a fitted effect of over 65% in size; note: potency is the fitted concentration of half-maximal effect
In short: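 GR-coupled assay: compounds preincubated 30 min at room temperature with GPX1, then reaction started with CHP; final 10 nM GPX1, 1 mM GSH, 0.5 mM CHP, 0.5 mM NADPH, 100 nM GR, 0.01% BSA, pH 7.5 Tris buffer. NADPH fluorescence (340/450 nm) read at 0 and 15 min.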

[2] = target: Phospholipid hydroperoxide glutathione peroxidase GPX4 (Homo sapiens) (UniProt P36969); experiment: Primary qHTS Assay for Inhibitors of Recombinant Selenoprotein Glutathione Peroxidase 4 (GPX4) (AID 1845192); settings: recombinant GPX4, GR-coupled NADPH fluorescence, 15 min; series mostly up to 50 µM; note: nearly all actives have a fitted effect of over 65% in size; note: potency is the fitted concentration of half-maximal effect
In short: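 GR-coupled assay: recombinant GPX4 preincubated 30 min with compound at room temperature; final 200 nM GPX4, 1 mM GSH, 0.5 mM cumene hydroperoxide, 0.5 mM NADPH, 100 nM GR, 0.01% BSA, pH 7.5 Tris. NADPH fluorescence (340/450 nm) read at 0 and 15 min.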

[3] = target: Luciferin 4-monooxygenase (Photinus pyralis) (UniProt P08659); experiment: Primary firefly luciferase (FLuc) qHTS assay for identification of artifact compounds. (AID 1845220); settings: purified firefly luciferase, luminescence, 5 min; series mostly up to 54.1 µM; note: nearly all actives have a fitted effect of over 60% in size; note: potency is the fitted concentration of half-maximal effect
In short: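 D-luciferin and ATP (10 uM each, final) in Tris acetate buffer pH 7.6 were incubated with compounds for 15 min at room temperature. The reaction was started with 10 nM Photinus pyralis luciferase and luminescence read after 5 min. Percent inhibition was fitted to a 4-parameter Hill equation.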

[4] = Primary fluorescence-based thiol-reactive (MSTI) qHTS assay for identification of artifact compounds. (AID 1845221); settings: MSTI thiol-reactivity probe, 1 h; series mostly up to 53.8 µM; note: nearly all actives have a fitted effect of over 65% in size; note: potency is the fitted concentration of half-maximal effect;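 for activity change, negative = thiol reactive: thiol-reactive compounds lower the probe fluorescence signal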
In short: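 Reactivity toward the thiol probe MSTI (4 uM) is scored by fluorescence at Ex/Em 525/598 nm after 1 h at room temperature. Acetyl-MSTI and MSTI define the activity scale.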

[5] = test system: Nanoluciferase (engineered Oplophorus gracilirostris luciferase); experiment: Primary Nanoluciferase (NLuc) qHTS assay for identification of artifact compounds. (AID 1845222); settings: NLuc-conditioned medium, Nano-Glo luminescence, 5 min; series mostly up to 54.1 µM
In short: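 Diluted conditioned medium from NLuc-expressing S16 cells treated with compounds for 15 min at room temperature, then Nano-Glo substrate added; luminescence read after 5 min. Percent inhibition versus no-enzyme and DMSO controls fitted to 4-parameter Hill equation.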

[6] = Primary redox qHTS assay for identification of artifact compounds. (AID 1845223); settings: Amplex Red/HRP redox cycling with DTT, fluorescence; series mostly up to 53.8 µM
In short: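 Amplex Red (25 uM) and HRP (250 mU/mL) in HBSS, with compounds for 15 min, then 250 uM DTT for 30 min, room temperature, dark. Fluorescence 525/598 nm read; normalized to DMSO and 10 uM DA3003; Hill fit.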

Chain of Phospholipid hydroperoxide glutathione peroxidase GPX4 (Homo sapiens) (P36969 whole entry, looked up): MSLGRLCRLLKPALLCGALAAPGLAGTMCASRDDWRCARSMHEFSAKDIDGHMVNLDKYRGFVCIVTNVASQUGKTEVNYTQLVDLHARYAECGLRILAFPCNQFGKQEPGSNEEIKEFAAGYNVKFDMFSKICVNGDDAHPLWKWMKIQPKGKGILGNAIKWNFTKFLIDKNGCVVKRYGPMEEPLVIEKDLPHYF
Chain of Glutathione peroxidase 1 (Homo sapiens) (P07203 whole entry, looked up): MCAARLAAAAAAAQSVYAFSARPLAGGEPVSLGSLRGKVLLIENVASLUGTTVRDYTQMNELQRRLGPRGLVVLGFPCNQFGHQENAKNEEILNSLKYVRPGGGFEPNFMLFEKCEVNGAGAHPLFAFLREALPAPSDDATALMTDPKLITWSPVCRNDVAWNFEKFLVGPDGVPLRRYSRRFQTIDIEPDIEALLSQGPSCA

| SMILES | Potency [1] | Potency [2] | Potency [3] | Potency [4] | Potency [5] | Potency [6] | activity, negative = inhibition [1] | outcome [2] | outcome [3] | activity change, negative = thiol reactive [4] | activity, negative = inhibition [5] | redox activity (% of DA3003) [6] |
| --- | --- | --- | --- | --- | --- | --- | --- | --- | --- | --- | --- | --- |
| CC(C)(C)c1ccc2c(c1)CC[C@H]2NC(=O)Nc1cccc2[nH]ncc12 | inactive | inactive | inactive | inactive | inactive | inactive | – | – | – | – | – | – |
| OC[C@H]1O[C@@H](OC/C=C/c2ccc(O)cc2)[C@H](O)[C@@H](O)[C@@H]1O | inactive | inactive | inactive | inactive | inactive | inactive | – | – | – | – | – | – |
| C=CC(=O)N1CCCN(c2cc(NCCC(=O)O)nc(-c3ccccn3)n2)CC1 | inactive | inactive | inactive | inactive | inactive | inactive | – | – | – | – | – | – |
| COc1ccc(CNCc2cccc3ccccc23)cc1 | inactive | inactive | inactive | inactive | inactive | inactive | – | – | – | – | – | – |
| C=C(C)C1=C[C@@]2(C)C(=CC1=O)CC[C@@H](O)[C@@H]2C | inactive | inactive | inactive | inactive | inactive | inactive | – | – | – | – | – | – |
| O=C(Nc1cc(C(F)(F)F)cc(C(F)(F)F)c1)c1cnc(Cl)nc1C(F)(F)F | inactive | inactive | inactive | inactive | inactive | inactive | – | – | – | – | – | – |
| CN(C)N(C)C(=O)[C@@]1(Cc2ccccc2)CCCN(C(=O)[C@@H](Cc2c[nH]c3ccccc23)NC(=O)C(C)(C)N)C1 | inactive | inactive | inactive | inactive | inactive | inactive | – | – | – | – | – | – |
| CNc1cc2[nH]c(=O)n(-c3ccc(NC(=O)NS(=O)(=O)c4ccc(Cl)s4)cc3)c(=O)c2cc1F | inactive | inactive | inactive | inactive | inactive | inactive | – | – | – | – | – | – |
| O=S(=O)(N[C@H]1CCCC[C@@H]1N1CCOCC1)c1ccc(Cl)cc1 | inactive | inactive | inactive | inactive | inactive | inactive | – | – | – | – | – | – |
| CCn1nc(C2CCN(C(=O)CCO)CC2)nc1-c1cnc(N)c(-c2nnc(C(C)(C)C)o2)n1 | 20.2 µM (active) and 20.5 µM (active) | 14.3 µM (active) | inactive | inactive | inactive | inactive | – | – | – | – | – | – |
| CNC(=O)COC(=O)N1CCC(CCc2ccc(Cl)cc2)CC1 | inactive | inactive | inactive | inactive | inactive | inactive | – | – | – | – | – | – |
| O=C1COc2nccc(-c3ccccc3F)c2CN1Cc1cc(C(F)(F)F)cc(C(F)(F)F)c1 | inactive | inactive | inactive | inactive | inactive | inactive | – | – | – | – | – | – |
| CC(C)n1c(=O)c(C(=O)NC2CC3CCC(C2)N3C[C@@H](O)CN(C)S(C)(=O)=O)cc2ccccc21 (stereo not given in full) | inactive | inactive | inactive | inactive | inactive | inactive | – | – | – | – | – | – |
| Nc1nc(Cl)nc2c1ncn2C1OC(CO)C(O)C1F (stereo not given) | inactive | inactive | inactive | inactive | inactive | inactive | – | – | – | – | – | – |
| CO[C@@H]1[C@H](O)CCC2(CO2)[C@H]1[C@@]1(C)O[C@@H]1CC=C(C)C (stereo not given in full) | inactive | inactive | inactive | inactive | inactive | inactive | – | – | – | – | – | – |
| Cc1ccc(-c2cn3c4c(sc3n2)CCCC4)cc1 | inactive | inactive | 0.19 µM (active) | inactive | inactive | inactive | – | – | – | – | – | – |
| COc1ccccc1S(=O)(=O)Nc1ccc2c(c1)CN(C)C(=O)N2 | inactive | inactive | inactive | inactive | inactive | inactive | – | – | – | – | – | – |
| COC1CC(=O)C23C(=O)NC(CC(C)C)C2C(C)C(C)=CC3/C=C(\C)CCCC1O (stereo not given) | inactive | inactive | inactive | inactive | inactive | inactive | – | – | – | – | – | – |
| C=C1C(=O)O[C@@H]2/C=C(\CO)CC/C=C(\CO)[C@H](OC(C)=O)C(OC(=O)C(C)CC)C12 (stereo not given in full) | inactive | inactive | inactive | inactive | inactive | inactive | – | – | – | – | – | – |
| CC(C)(C)c1ccc(-c2nc3c(N4CCN(Cc5ccc6nccnc6c5)CC4)cccc3[nH]2)cc1 | inactive | inactive | 1.51 µM (active) | 6.7 µM (active) | inactive | inactive | – | – | – | – | – | – |

| SMILES | Potency [1] | Potency [2] | Potency [3] | Potency [4] | Potency [5] | Potency [6] | activity, negative = inhibition [1] | outcome [2] | outcome [3] | activity change, negative = thiol reactive [4] | activity, negative = inhibition [5] | redox activity (% of DA3003) [6] |
| --- | --- | --- | --- | --- | --- | --- | --- | --- | --- | --- | --- | --- |
| COc1ccc(C2(CNC(=O)c3ccc(NC(=O)c4ccco4)cc3)CCOCC2)cc1 | inactive | inactive | inactive | inactive | inactive | inactive | – | – | – | – | – | – |
| CCn1c(=O)c(-c2ccc(Cl)cc2Cl)cc2cnc(Nc3ccc(N4CCNCC4)c(F)c3)nc21 | inactive | inactive | inactive | inactive | inactive | inactive | – | – | – | – | – | – |
| C=C1C(=O)O[C@@H]2C[C@@]3(C)C[C@@H](O)C[C@H](C)C3=C[C@H]12 | inactive | inactive | inactive | inactive | inactive | inactive | – | – | – | – | – | – |
| C=C1CCC2C(C)(C(=O)O)CCCC2(C)C1CCC1=CCOC1=O (stereo not given) | inactive | inactive | inactive | inactive | inactive | inactive | – | – | – | – | – | – |
| CCC(C)c1ccc(NC(=O)Cn2cnc3c2c(=O)n(C)c(=O)n3C)cc1 (stereo not given) | inactive | inactive | inactive | inactive | inactive | inactive | – | – | – | – | – | – |
| O=C(NCc1ccccc1)c1ccc2c(=O)n(-c3cccc(C(F)(F)F)c3)c(=S)[nH]c2c1 | inactive | inactive | inactive | inactive | inactive | inactive | – | – | – | – | – | – |
| CNc1ccc([N+](=O)[O-])c(Nc2ccc3[nH]ncc3c2)n1 | inactive | inactive | inactive | 4.74 µM (active) | inactive | inactive | – | – | – | – | – | – |
| CC(=O)OC1CC(O)(C(C)C)C2C(OC(=O)c3ccc(O)cc3)C=C(C)C(=O)CC12C (stereo not given) | inactive | inactive | inactive | inactive | inactive | inactive | – | – | – | – | – | – |
| O=C(NCc1ccccc1-c1ccccc1C(=O)NCCc1ccccn1)OCc1ccccc1 | inactive | inactive | inactive | inactive | inactive | inactive | – | – | – | – | – | – |
| Cc1cn2cc(C(=O)N(C)CCO)cc(NC3CCOc4cccc(C)c43)c2n1 (stereo not given) | inactive | inactive | inactive | inactive | inactive | inactive | – | – | – | – | – | – |
| CCCCOC(=O)NS(=O)(=O)c1sc(CC(C)C)cc1-c1ccc(Cn2ccnc2)cc1 | inactive | inactive | inactive | inactive | inactive | inactive | – | – | – | – | – | – |
| C=C1CO[C@@]2(O[C@H]3CC4C5CC=C6C[C@@H](O)C[C@@H](O[C@@H]7OC[C@H](O)[C@H](O[C@@H]8OC[C@@H](O)[C@H](O)[C@H]8O)[C@H]7O[C@@H]7O[C@@H](C)[C@H](OC(C)=O)[C@@H](OC(C)=O)[C@H]7OC(C)=O)[C@]6(C)C5CC[C@]4(C)[C@@H]3[C@@H]2C)[C@@H](O)[C@H]1OC1OC(C)C(O)C(O)C1O (stereo not given in full) | – | – | – | – | – | – | 0.917% [at 9.52 µM] | inactive [at 9.73 µM] | inactive [at 11.6 µM] | 69.1% [at 11.5 µM] | 1.51% [at 11.6 µM] | 7.69% [at 11.5 µM] |
| Cc1ccc(N2CCN(S(=O)(=O)N3CCCCC3)CC2)c(C)c1 | inactive | inactive | inactive | inactive | inactive | inactive | – | – | – | – | – | – |
| COc1ccccc1OCCN1CC(COc2cccc3[nH]c4ccccc4c23)OCC1=O (stereo not given) | inactive | inactive | inactive | inactive | inactive | inactive | – | – | – | – | – | – |
| O=C(Nc1ccc(CN2CCOCC2)cc1)c1ccc(-c2cccc(Cl)c2)o1 | inactive | inactive | inactive | inactive | inactive | inactive | – | – | – | – | – | – |
| CN1CCN(S(=O)(=O)c2ccc(-c3cnc(N)c(C(=O)Nc4cccnc4)n3)cc2)CC1 | inactive | inactive | inactive | inactive | inactive | inactive | – | – | – | – | – | – |
| CC(=O)OC1[C@H]2[C@@H](C[C@@H](C)[C@@H]3C=CC(=O)[C@@]13C)OC(=O)[C@@H]2C (stereo not given in full) | inactive | inactive | inactive | 23.8 µM (active) | inactive | inactive | – | – | – | – | – | – |
| O=C(NCCCCN1CCN(c2cccc(Cl)c2Cl)CC1)c1cc2ccccc2s1 | inactive | inactive | inactive | inactive | inactive | inactive | – | – | – | – | – | – |
| C/C=C(/C)C(=O)O[C@@H]1C[C@@H](OC(=O)CC(C)C)C2(C)C3C(=O)C=C(C)C2C3C1(C)C (stereo not given in full) | inactive | inactive | inactive | inactive | inactive | inactive | – | – | – | – | – | – |
| Cn1ncc(Cl)c1-c1cc(C(=O)NC(CN)Cc2ccc(F)c(F)c2)oc1Cl (stereo not given) | inactive | inactive | inactive | inactive | inactive | inactive | – | – | – | – | – | – |
